Compound activity: PubChem BioAssay, National Center for Advancing Translational Sciences (NCATS)
Rows were chosen to be rich in hits. Some 14% of all compounds tested hit in one or more screens of this group.
Pf growth 96h: inhibits malaria parasite growth, 96 h | P. falciparum luciferase reporter growth, 96 h | Potency, µM (highest dose often 28.7 µM), inactives show at the top dose activity change, negative = inhibition, usual class: inhibitors | 6.9% of 320,000 active | AID 504834; also: potency is read from the fitted curve at half-maximal effect
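P. falciparum expressing integrated firefly luciferase, in erythrocytes at 2% hematocrit, 0.05% parasitemia, incubated with compounds 96 h at 37 C, 5% CO2. Growth inhibition read as loss of luminescence; two-generation exposure targets delayed-death apicoplast inhibitors.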
Pf growth 48h: P. falciparum growth inhibition at 48 hours (one generation). Potency, µM (series often up to 28.7 µM), for the others: top-dose activity change, negative = inhibition, hits mostly inhibitors. 5.9% of 310,000 active. AID 504832. P. falciparum luciferase growth in erythrocytes, 48 h; also: potency is read from the fitted curve at half-maximal effect
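Growth was read as firefly luciferase luminescence after a 48 h, 37 C, 5% CO2 exposure of compounds to reporter-bearing P. falciparum cultures (0.1% parasitemia, 2% hematocrit final) in Albumax-supplemented RPMI 1640.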
Sm TGR inh: inhibitors of Schistosoma mansoni thioredoxin glutathione reductase; Q962Y6; purified TGR, DTNB reduction, TNB absorbance 405 nm; Potency, µM (titrated, usually from 114 µM), inactives show at the highest dose activity change, negative = inhibition, actives largely listed as inhibitors; 3% of 360,000 active; AID 485364; also: potency is read from the fitted curve at half-maximal effect; nearly all actives have a fitted effect of over 60% in size
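TGR 20 nM + NADPH 100 uM (dispensed conc.), cpd preinc 15 min RT; start with NADPH (500 uM addition) then DTNB (15 mM addition). Kinetic TNB absorbance, 405 nm filter. Four-parameter Hill fit across titration.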
Giardia FBPA inh: inhibitors of Giardia lamblia fructose-1,6-bisphosphate aldolase; AID 2451; Potency, µM (highest dose often 59.6 µM), for the others: top-dose activity, negative = inhibition, hits mostly inhibitors; purified Giardia FBPA; 0.71% of 290,000 active; A8B2U2; also: potency is read from the fitted curve at half-maximal effect; nearly all actives have a fitted effect of over 55% in size
Target sequence (A8B2U2 whole entry, looked up): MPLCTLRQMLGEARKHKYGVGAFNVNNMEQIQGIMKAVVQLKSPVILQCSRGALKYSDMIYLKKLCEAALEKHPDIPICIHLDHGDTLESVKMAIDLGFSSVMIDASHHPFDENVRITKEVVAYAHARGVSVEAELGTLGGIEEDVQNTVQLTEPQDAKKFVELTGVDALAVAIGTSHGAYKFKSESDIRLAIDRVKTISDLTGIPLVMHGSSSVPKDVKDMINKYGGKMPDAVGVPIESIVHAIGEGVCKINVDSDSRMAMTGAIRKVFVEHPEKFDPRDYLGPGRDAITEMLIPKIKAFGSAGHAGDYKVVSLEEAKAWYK
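Giardia FBPA (40 nM reagent) was preincubated 10 min at RT with compound (up to 57.5 uM final), then substrate plus GAPDH/TPI/NAD/arsenate coupling system with diaphorase/resazurin was added; resorufin fluorescence (525/598 nm) was read after 20 min.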
HCMV antiviral: inhibitors of human cytomegalovirus; HFF cells, HCMV-luciferase reporter, 72 h; stronger effect = lower value; activity change, negative = inhibition, % at 57.5 µM; 4.5% of 410,000 active; in the data active = activity change below about -60%; inconclusive = no clear call, values can overlap the other calls; inactive = above about -39%
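Two-dose cell screen: HFF monolayers treated with compounds and infected with luciferase-expressing HCMV at 1 PFU/cell, 72 h at 37C, then lysed for luciferase measurement.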
The depositor's hits bear a star; [ ] = remark or other dose. Unless noted, calls follow the shape of the dose curve; as a rule, active = well fitted curve in the direction sought with a large enough effect; inconclusive = small, poorly fitted or top-dose-only effect, or another doubt; inactive = no such curve, though single readings can be large; an effect the other way counts as inactive or inconclusive. % is scaled to controls: 0 for no effect and ±100 for the full control effect.

How did Cc1cnc(C(=O)Nc2ccc(S(=O)(=O)NCC(C)C)cc2)cn1 do in these assays?
Pf growth 96h: 9.28µM*; Pf growth 48h: inconclusive; Sm TGR inh: -1.1%; Giardia FBPA inh: -0.2%; HCMV antiviral: -23.9

Results for CCCCCCOc1ccc(C(=N)N(CCCC)CCCC)c2ccccc12 ?
Pf growth 96h: 8.49µM*; Pf growth 48h: 12µM*

How did CC(C)(C)NS(=O)(=O)c1ccc(CCC(=O)NCc2ccc3c(c2)OCO3)cc1 do in these assays?
Pf growth 96h: inconclusive; Pf growth 48h: -22.1%; Sm TGR inh: 31.6µM*; Giardia FBPA inh: -3.0%; HCMV antiviral: 12.5

What do the screens show for `CSc1ccc(CN(C)C(=O)CNC(=O)CNS(=O)(=O)c2ccc(C)c(C)c2)cc1`?
Pf growth 96h: -8.7%; Pf growth 48h: 2.4%; Sm TGR inh: -0.8%; Giardia FBPA inh: 9.0%; HCMV antiviral: -31.4

How did O=C(CSc1ccc([N+](=O)[O-])cn1)Nc1ccccc1N1CCOCC1 do in these assays?
Pf growth 96h: 4.0%; Pf growth 48h: inconclusive; Sm TGR inh: -17.9%; HCMV antiviral: 37.8

Results for FC(F)(F)c1cccc(Cn2c3[n+](c4ccc(C(F)(F)F)cc42)CCCCC3)c1 ?
Pf growth 96h: inconclusive; Pf growth 48h: 4.15µM*; Sm TGR inh: -6.1%; Giardia FBPA inh: 0.4%; HCMV antiviral: -38.3

How did NC(=O)c1nnsc1-c1ccco1 do in these assays?
HCMV antiviral: -2.1

Results for COc1ccc(C2C(C(=O)c3ccco3)=C(O)C(=O)N2Cc2cccnc2)cc1OC (stereo not drawn) ?
Pf growth 96h: 30.5%; Pf growth 48h: 0.6%; Sm TGR inh: 5.2%; Giardia FBPA inh: -27.0%; HCMV antiviral: -21.1

What do the screens show for `COC(=O)c1ccc(C(NC(=O)OCc2ccccc2)/C(F)=C/[C@@H](C)C(=O)N(C)Cc2cccnc2)cc1` (stereo partly drawn)?
Giardia FBPA inh: 4.8%

How did CCCCn1c(N)c(N(CC)C(=O)C(c2ccccc2)c2ccccc2)c(=O)[nH]c1=O do in these assays?
Pf growth 96h: -4.3%; Pf growth 48h: 4.5%; Sm TGR inh: 17.2%; Giardia FBPA inh: 2.1%; HCMV antiviral: -9.0

Results for O=C(N=C1SC2CS(=O)(=O)CC2N1c1ccccc1C(F)(F)F)C1CCCO1 (stereo not drawn) ?
Pf growth 96h: 18.3%; Pf growth 48h: -2.8%; Sm TGR inh: -9.9%; HCMV antiviral: -31.2

How did CC(NC(=O)/C(C#N)=C/c1ccc(OCC(=O)O)cc1)c1ccccc1 (stereo not drawn) do in these assays?
Pf growth 96h: inconclusive; Pf growth 48h: 13.0%; Sm TGR inh: -10.2%; Giardia FBPA inh: -8.3%; HCMV antiviral: 23.1

Results for COc1ccc(C(C(=O)NC2CCCCC2)N(C(=O)CCl)c2ccc(OC)cc2)cc1 (stereo not drawn) ?
Pf growth 96h: 9.28µM*; Pf growth 48h: -17.4%; Sm TGR inh: -21.7%; Giardia FBPA inh: -3.9%

How did COc1cccc(C(=O)Nc2cc3c(cc2N2CCCC2)n(C)c(=O)n3C)c1 do in these assays?
Pf growth 96h: 11.7µM*; Pf growth 48h: -2.8%; Sm TGR inh: -19.2%; Giardia FBPA inh: -25.5%; HCMV antiviral: 5.1

How did O=C1c2ccccc2C(=O)C1c1ccc(Cl)cc1 do in these assays?
Pf growth 96h: inconclusive; Pf growth 48h: inconclusive; Sm TGR inh: -17.0%; HCMV antiviral: 40.5

Results for COc1ccc(CC(=O)NCC(c2cccs2)S(=O)(=O)c2ccc(Cl)cc2)cc1 (stereo not drawn) ?
Sm TGR inh: 11.2µM*; HCMV antiviral: inconclusive

What do the screens show for `O=c1[nH]c2ccccc2c2oc(CCl)nc12`?
Pf growth 96h: 5.8%; Pf growth 48h: inconclusive; Sm TGR inh: 6.31µM*; Giardia FBPA inh: inconclusive; HCMV antiviral: 0.0

How did Cc1nn(CCC(=O)NCc2ccc(Cl)cc2)c(=O)c2nn(-c3ccccc3)c(C)c12 do in these assays?
Sm TGR inh: -2.4%; HCMV antiviral: 2.1

Results for COc1ccc([N+](=O)[O-])cc1NC(=O)Nc1ccc(OC)c(OC)c1 ?
Pf growth 96h: 19.0%[5.75 µM]; Pf growth 48h: inconclusive; Sm TGR inh: -1.0%; Giardia FBPA inh: -19.6%; HCMV antiviral: -72.4*

How did COC(=O)c1ccc(C2c3c(-c4ccc(Br)cc4)n[nH]c3C(=O)N2c2ccc(Cl)cc2)cc1 (stereo not drawn) do in these assays?
Sm TGR inh: -5.1%; HCMV antiviral: -103.4*

What do the screens show for `COc1cc([N+](=O)[O-])cc(/C=N/NC(=O)c2ccc(NC(=O)c3ccc(C)cc3)cc2)c1O`?
Pf growth 96h: 13.4%; Pf growth 48h: 9.0%; Giardia FBPA inh: 10.3%; HCMV antiviral: -101.6*

What do the screens show for `O=C(NCCc1ccc(Cl)cc1)C1CCC(=O)N1Cc1ccccc1Cl` (stereo not drawn)?
Pf growth 96h: 59.6%; Pf growth 48h: 1.8%; Sm TGR inh: -12.4%; Giardia FBPA inh: 2.9%; HCMV antiviral: -6.9

What do the screens show for `COc1ccccc1C(c1c(O)cc(C)n(Cc2ccco2)c1=O)N1CCCCC1` (stereo not drawn)?
Sm TGR inh: 7.08µM*; HCMV antiviral: -2.1

What do the screens show for `CN(Cc1ccccc1)Cc1nc2c(c(=O)n(C)c(=O)n2C)n1Cc1ccc(Cl)cc1`?
Pf growth 96h: -7.8%; Pf growth 48h: -26.4%; Sm TGR inh: 1.7%; Giardia FBPA inh: 0.5%; HCMV antiviral: -16.8

How did CC(=O)c1ccc(N2CCN(C(=O)c3cccs3)CC2)c(F)c1 do in these assays?
Pf growth 96h: inconclusive; Pf growth 48h: inconclusive; Sm TGR inh: inconclusive; Giardia FBPA inh: 10.6%; HCMV antiviral: 27.5

Results for COc1ccc(-n2cnc3sc(-c4ccccc4)cc3c2=O)cc1 ?
Pf growth 96h: -7.3%; Pf growth 48h: 165.1%; Sm TGR inh: 10.7%; Giardia FBPA inh: 0.7%; HCMV antiviral: -86.5*

What do the screens show for `O=C(CN1CCCCC1)Nc1cc(S(=O)(=O)N2CCOCC2)ccc1N1CCCC1`?
Pf growth 96h: inconclusive; Pf growth 48h: -2.6%; Sm TGR inh: -4.6%; HCMV antiviral: 0.0

How did COC(=O)[C@H](Cc1ccccc1)NS(=O)(=O)N[C@@H](Cc1ccccc1)C(=O)OC do in these assays?
Pf growth 96h: 36.7%; Pf growth 48h: 15.0%; Sm TGR inh: -0.3%; HCMV antiviral: -62.2*

Results for CC(=O)Nc1ccc(NS(=O)(=O)c2c(C(=O)N3CCC(C)CC3)c(C)n(C)c2C)cc1 ?
Sm TGR inh: -7.9%; HCMV antiviral: inconclusive

Results for O=C1C(=O)N(C(C(=O)NCc2ccccc2)C2CCCC2)c2ccccc21 (stereo not drawn) ?
HCMV antiviral: -9.0
